# Data as given in PMC5540273 (PLoS ONE, 2017).
# Several values for one entry are separate records, joined by “and”; a condition that tells them apart may be missing. Equal entries are not always repeated. Where two headings read alike, the source gives them in different places.
# Tests used:
# LKB1 = system: T1, LKB1; conditions: concentration: 1 μM, replicates: in singlicate, n = 1
# T1 construct: gene STK11
# LOK = system: T2, LOK; conditions: concentration: 1 μM, replicates: in singlicate, n = 1
# T2 construct: gene STK10
# LRRK2 = conditions: concentration: 1 μM, replicates: in singlicate; n = 1
# LTK = conditions: concentration: 1 μM, replicates: in singlicate; n = 1
# LYN = conditions: concentration: 1 μM, replicates: in singlicate, n = 1
# LZK = system: T3, LZK; conditions: concentration: 1 μM, replicates: in singlicate, n = 1
# T3 construct: gene MAP3K13
# MAK = conditions: concentration: 1 μM, replicates: in singlicate, n = 1
# MAP3K15 = conditions: concentration: 1 μM, replicates: in singlicate, n = 1
# MAP3K1 = conditions: concentration: 1 μM, replicates: in singlicate, n = 1
# MAP3K2 = conditions: concentration: 1 μM, replicates: in singlicate, n = 1
# MAP3K3 = conditions: concentration: 1 μM, replicates: in singlicate, n = 1
# MAP3K4 = conditions: concentration: 1 μM, replicates: in singlicate, n = 1
# MAP4K2 = conditions: concentration: 1 μM, replicates: in singlicate, n = 1
# MAP4K3 = conditions: concentration: 1 μM, replicates: in singlicate, n = 1
# MAP4K4 = conditions: concentration: 1 μM, replicates: in singlicate; n = 1
# MAP4K5 = conditions: concentration: 1 μM, replicates: in singlicate; n = 1
# MAPKAPK2 = conditions: concentration: 1 μM, replicates: in singlicate, n = 1
# MAPKAPK5 = conditions: concentration: 1 μM, replicates: in singlicate, n = 1
# MARK1 = conditions: concentration: 1 μM, replicates: in singlicate; n = 1
# MARK2 = conditions: concentration: 1 μM, replicates: in singlicate, n = 1
# 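Also: KINOMEscan kinase panel screen.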
smiles,measurement,setting,value
C[C@H]1CC[C@@H](C(=O)Nc2ccccc2)CN1c1cc(-c2ccc3c(N)n[nH]c3c2)nc(N)n1 [GSK2283293],%Inh,LKB1,15%
same,%Inh,LOK,0%
same,%Inh,LRRK2,0%
same,%Inh,LTK,0%
same,%Inh,LYN,0%
same,%Inh,LZK,0%
same,%Inh,MAK,12%
same,%Inh,MAP3K15,0%
same,%Inh,MAP3K1,0%
same,%Inh,MAP3K2,0%
same,%Inh,MAP3K3,34%
same,%Inh,MAP3K4,5%
same,%Inh,MAP4K2,0%
same,%Inh,MAP4K3,0%
same,%Inh,MAP4K4,7%
same,%Inh,MAP4K5,0%
same,%Inh,MAPKAPK2,22%
same,%Inh,MAPKAPK5,0%
same,%Inh,MARK1,0%
same,%Inh,MARK2,0%
Cn1ccc2ncnc(Oc3ccc(NC(=O)Nc4cccnc4)c(Cl)c3)c21,%Inh,LKB1,11%
same,%Inh,LOK,35%
same,%Inh,LRRK2,0%
same,%Inh,LTK,6%
same,%Inh,LYN,5%
same,%Inh,LZK,0%
same,%Inh,MAK,0%
same,%Inh,MAP3K15,0%
same,%Inh,MAP3K1,0%
same,%Inh,MAP3K2,0%
same,%Inh,MAP3K3,0%
same,%Inh,MAP3K4,2%
same,%Inh,MAP4K2,0%
same,%Inh,MAP4K3,0%
same,%Inh,MAP4K4,0%
same,%Inh,MAP4K5,0%
same,%Inh,MAPKAPK2,0%
same,%Inh,MAPKAPK5,0%
same,%Inh,MARK1,0%
same,%Inh,MARK2,0%
COc1ccc(-c2nc3n(c2-c2ccncc2)CCC3)cc1 [SKF-104493],%Inh,LKB1; 1 µM,27% and 21%
same,%Inh,LOK; 1 µM,19% and 11%
same,%Inh,LRRK2,0%
same,%Inh,LTK,2%
same,%Inh,LYN; 1 µM,9% and 0%
same,%Inh,LZK; 1 µM,0% and 5%
same,%Inh,MAK; 1 µM,19% and 0%
same,%Inh,MAP3K15; 1 µM,3% and 4%
same,%Inh,MAP3K1; 1 µM,11% and 1%
same,%Inh,MAP3K2; 1 µM,6% and 0%
same,%Inh,MAP3K3; 1 µM,6% and 0%
same,%Inh,MAP3K4; 1 µM,28% and 3%
same,%Inh,MAP4K2; 1 µM,7% and 0%
same,%Inh,MAP4K3; 1 µM,0% and 8%
same,%Inh,MAP4K4,0%
same,%Inh,MAP4K5,0%
same,%Inh,MAPKAPK2; 1 µM,12% and 9%
same,%Inh,MAPKAPK5; 1 µM,13% and 10%
same,%Inh,MARK1,0%
same,%Inh,MARK2; 1 µM,0% and 11%
O=C(CCO)NCCn1ccc2ncnc(Nc3ccc(Oc4cccc(C(F)(F)F)c4)c(Cl)c3)c21,%Inh,LKB1,39%
same,%Inh,LOK,72%
same,%Inh,LRRK2,0%
same,%Inh,LTK,0%
same,%Inh,LYN,8%
same,%Inh,LZK,0%
same,%Inh,MAK,0%
same,%Inh,MAP3K15,0%
same,%Inh,MAP3K1,0%
same,%Inh,MAP3K2,0%
same,%Inh,MAP3K3,0%
same,%Inh,MAP3K4,0%
same,%Inh,MAP4K2,0%
same,%Inh,MAP4K3,3%
same,%Inh,MAP4K4,3%
same,%Inh,MAP4K5,0%
same,%Inh,MAPKAPK2,0%
same,%Inh,MAPKAPK5,0%
same,%Inh,MARK1,0%
same,%Inh,MARK2,4%
O=c1cc(N2CCOCC2)nc2n(Cc3cccc(Cl)c3)ccn12 [GSK2296823],%Inh,LKB1,0%
same,%Inh,LOK,0%
same,%Inh,LRRK2,35%
same,%Inh,LTK,0%
same,%Inh,LYN,0%
same,%Inh,LZK,0%
same,%Inh,MAK,0%
same,%Inh,MAP3K15,11%
same,%Inh,MAP3K1,6%
same,%Inh,MAP3K2,8%
same,%Inh,MAP3K3,0%
same,%Inh,MAP3K4,4%
same,%Inh,MAP4K2,0%
same,%Inh,MAP4K3,7%
same,%Inh,MAP4K4,0%
same,%Inh,MAP4K5,0%
same,%Inh,MAPKAPK2,40%
same,%Inh,MAPKAPK5,0%
same,%Inh,MARK1,0%
same,%Inh,MARK2,81%
COC(=O)c1cccc(NC(=O)NCCNc2ccnc(Nc3ccc(F)cc3)n2)c1 [GSK1379883],%Inh,LKB1,16%
same,%Inh,LOK,0%
same,%Inh,LRRK2,0%
same,%Inh,LTK,0%
same,%Inh,LYN,0%
same,%Inh,LZK,1%
same,%Inh,MAK,26%
same,%Inh,MAP3K15,0%
same,%Inh,MAP3K1,0%
same,%Inh,MAP3K2,0%
same,%Inh,MAP3K3,0%
same,%Inh,MAP3K4,0%
same,%Inh,MAP4K2,0%
same,%Inh,MAP4K3,0%
same,%Inh,MAP4K4,0%
same,%Inh,MAP4K5,0%
same,%Inh,MAPKAPK2,24%
same,%Inh,MAPKAPK5,0%
same,%Inh,MARK1,0%
same,%Inh,MARK2,0%
COc1cc2c(Nc3cccc(NC(=O)c4ccccc4)c3)ncnc2cc1OCCCN1CCOCC1 [GSK223810],%Inh,LKB1,0%
same,%Inh,LOK,10%
same,%Inh,LRRK2,0%
same,%Inh,LTK,0%
same,%Inh,LYN,90.3%
same,%Inh,LZK,0%
same,%Inh,MAK,0%
same,%Inh,MAP3K15,0%
same,%Inh,MAP3K1,0%
same,%Inh,MAP3K2,6%
same,%Inh,MAP3K3,0%
same,%Inh,MAP3K4,18%
same,%Inh,MAP4K2,0%
same,%Inh,MAP4K3,9%
same,%Inh,MAP4K4,0%
same,%Inh,MAP4K5,43%
same,%Inh,MAPKAPK2,5%
same,%Inh,MAPKAPK5,0%
same,%Inh,MARK1,11%
same,%Inh,MARK2,0%
Cl.O=S(=O)(c1cccc(F)c1)c1ccc(Nc2ncnc3cc(Br)sc23)cc1Cl [GSK306886],%Inh,LKB1,10%
same,%Inh,LOK,6%
same,%Inh,LRRK2,0%
same,%Inh,LTK,0%
same,%Inh,LYN,0%
same,%Inh,LZK,0%
same,%Inh,MAK,10%
same,%Inh,MAP3K15,0%
same,%Inh,MAP3K1,24%
same,%Inh,MAP3K2,7%
same,%Inh,MAP3K3,0%
same,%Inh,MAP3K4,9%
same,%Inh,MAP4K2,0%
same,%Inh,MAP4K3,0%
same,%Inh,MAP4K4,0%
same,%Inh,MAP4K5,0%
same,%Inh,MAPKAPK2,0%
same,%Inh,MAPKAPK5,0%
same,%Inh,MARK1,0%
same,%Inh,MARK2,0%
Nc1nccc2scc(-c3ccc4c(c3)CCN4C(=O)Cc3cc(F)ccc3F)c12 [GSK2587663],%Inh,LKB1,14%
same,%Inh,LOK,0%
same,%Inh,LRRK2,9%
same,%Inh,LTK,2%
same,%Inh,LYN,0%
same,%Inh,LZK,0%
same,%Inh,MAK,8%
same,%Inh,MAP3K15,0%
same,%Inh,MAP3K1,7%
same,%Inh,MAP3K2,23%
same,%Inh,MAP3K3,0%
same,%Inh,MAP3K4,10%
same,%Inh,MAP4K2,0%
same,%Inh,MAP4K3,3%
same,%Inh,MAP4K4,0%
same,%Inh,MAP4K5,9%
same,%Inh,MAPKAPK2,20%
same,%Inh,MAPKAPK5,0%
same,%Inh,MARK1,0%
same,%Inh,MARK2,0%
O=C(Nc1ccccc1)Nc1ccc(Oc2ccc3nccn3n2)cc1,%Inh,LKB1,0%
same,%Inh,LOK,39%
same,%Inh,LRRK2,0%
same,%Inh,LTK,0%
same,%Inh,LYN,0%
same,%Inh,LZK,0%
same,%Inh,MAK,0%
same,%Inh,MAP3K15,0%
same,%Inh,MAP3K1,0%
same,%Inh,MAP3K2,0%
same,%Inh,MAP3K3,9%
same,%Inh,MAP3K4,21%
same,%Inh,MAP4K2,0%
same,%Inh,MAP4K3,0%
same,%Inh,MAP4K4,0%
same,%Inh,MAP4K5,0%
same,%Inh,MAPKAPK2,0%
same,%Inh,MAPKAPK5,0%
same,%Inh,MARK1,0%
same,%Inh,MARK2,0%
